Bioassay records: PubChem, University of Kansas High Throughput Screening Laboratory
mHTT CaM bind: mHTT-calmodulin interaction abrogation | P42858 | AlphaScreen His-mHTT/GST-CaM binding, luminescence | inhibition, % at 15 µM | 190,000 tested, 3.6% active | AID 1671202;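 note: 0% = both proteins with DMSO and 100% = one protein alone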
Pf apPOL inh: Pf-apPOL DNA polymerase inhibition | inhibition, % at 10 µM | Recombinant Pf-apPOL, molecular beacon fluorescence, 1.5 h | 210,000 tested, 0.25% active | AID 1794808
* hit, by the source's call; i = inactive; . = no result shown; ! = not active in a repeat. In the library only some 3.5% were active in any assay of this set; here they are far more common. Cut-off read from the data, not from the text of the source: active = inhibition above about 50%; inactive = the rest.

SMILES	mHTT CaM bind	Pf apPOL inh
Cc1cccc(N2CCN(C(=O)c3ccnc(N4CCCC4)n3)CC2)c1	0	-5
O=C(Nc1ccc(S(=O)(=O)Nc2nccs2)cc1)c1ccc(Cl)cc1[N+](=O)[O-]	14	-6
COc1ccccc1C(=O)Nc1ccccn1	-8	1
Cc1ccc(C)c(S(=O)(=O)N2CCC3(CC2)NCCN=C3NCc2ccccc2)c1	14	0
CC1(C)CC(=O)C2=C(C1)N=C1c3ccccc3C(=O)C1C2c1ccc2c(c1)OCO2 (centres undefined)	49	-3
O=C(Cc1ccsc1)N1CCc2nc3cc[nH]n3c(=O)c2C1	12	-1
N#Cc1nc(COc2ccc(Br)cc2)oc1N1CCC(C(N)=O)CC1	23	-1
O=S(=O)(Cc1ccccc1)N1CCC(Oc2cccc(C(F)(F)F)c2)CC1	-25	-8
Cc1cccc(C(=O)N2N=C(c3ccc(Br)cc3)CC2(O)C(F)(F)F)c1 (centres undefined)	97*	1
N#C/C(=C\c1cccc(Br)c1)c1nc(-c2ccc([N+](=O)[O-])cc2)cs1	22	-11
CCc1ccc(NC(=O)CSc2nc3c(c(=O)n2-c2ccc(F)cc2)SCC3)cc1	8	-4
O=C(O)c1n[nH]nc1C(=O)O	63*	.
COc1ccc(NC(=O)C(=O)NCCc2ccc3c(c2)CCCN3C)cc1Cl	22	-4
Cc1nc(-c2ccc3c(c2)CCN3C(=O)c2nccc3ccccc23)cs1	5	-8
CC(=O)Nc1cccc2c(C(=O)N3CCN(c4ccccc4Cl)CC3)ccnc12	35	3
Cc1ccc(CNC(=O)Cn2cc3c(n2)CCCC3)cc1	-10	-3
COc1cc([N+](=O)[O-])ccc1-c1ccc(C(=O)Nc2ccc(N3CCCCC3)cc2)o1	51*	-5
O=C(c1ccc2c(c1)nc1n2CCCCC1)N1CCN(c2ccccc2)CC1	11	-5
COc1ccc(-c2nc3cccnc3n2C2CCN(C(=O)CCc3ccccc3)C2)cc1 (centres undefined)	86*	-1
COc1cc(/C=C2\C(=O)Nc3ccc(Br)cc32)cc(OC)c1O	100*	-89
O=C(Nc1ccc(Cl)cc1F)c1ccc([N+](=O)[O-])cc1Cl	7	2
CC1=C(C(=O)Nc2cccc(F)c2)C(c2cccnc2)C2=C(CC(c3ccccc3)CC2=O)N1 (centres undefined)	13	-5
COc1ccc(OCCCC(=O)Nc2ccc(Cl)cc2C)cc1	-6	5
COc1ccc(CNC(=O)C2c3ccccc3CCN2C(C)=O)cc1OC (centres undefined)	1	1
O=C(C1CCN(c2nc3ccc(-c4ccsc4)nc3s2)CC1)N1CCCC1	12	-3
SMILES	mHTT CaM bind	Pf apPOL inh
CCc1ccc(NC(=O)C2CCCN(c3nnc4ccccn34)C2)cc1 (centres undefined)	56*	-4
COc1cccc(CNc2ccccc2)c1	4	-2
O=C(Nc1ccc(Cl)cc1)N(Cc1cccnc1)Cc1ccccc1Cl	2	-14
CCn1ccc(C(=O)N2CCCC3(C2)Nc2ccccc2NC3=NCc2ccccc2)n1 (centres undefined)	16	-6
CC(=O)N(C1=C(NC2CCCCC2)C(=O)c2ccccc2C1=O)c1ccc(F)c(F)c1	48	-6
CC(=O)N(C)CC(=O)N1N=C(c2ccc(F)cc2)CC1c1ccccc1 (centres undefined)	21	7
O=[N+]([O-])c1ccc2nc(Cl)c(Cl)nc2c1	30	.
CCN1c2ccc(F)cc2C(=O)NC12CCN(C(=O)c1ccc(F)c(Cl)c1)CC2	-5	-4
Cc1ccccc1CNC(=O)c1ccc(-c2cccc(F)c2)nc1	-12	-1
CNC(=O)CN1c2ccccc2C(C)(C)C12C=Cc1cc([N+](=O)[O-])ccc1O2 (centres undefined)	96*	-4
CC(NC(=O)CCc1c[nH]c2ccccc12)c1ccccc1 (centres undefined)	4	-3
Fc1cccc(NCc2ccc3c(c2)OCO3)c1	-12	-8
COc1ccccc1C(NC(C)=O)c1cc(Cl)c2cccnc2c1O (centres undefined)	71*	7
COc1ccc(OCCNc2ccc(C(F)(F)F)cc2[N+](=O)[O-])cc1	26	-2
COCCNC(=O)C1CCN(c2cc(Cl)ccc2C)C1=O (centres undefined)	-1	-5
O=C1NN(c2ccc(Cl)cc2)C(=O)/C1=C/c1cccc(Br)c1	95*	-5
COc1cccc(C2N(c3ccccn3)C(=O)C3CCCN32)c1OC (centres undefined)	-3	-2
Cc1ccccc1Cn1nc(C)c(NC(=O)c2noc3c2CCCC3)c1C	15	-2
O=C(Nc1cccc2c1C(=O)c1ccccc1C2=O)c1ccccc1Cl	2	0
CC(C)(C)C1CC=C2C(C#N)=C(N)C(C#N)(C#N)C(c3ccccc3)C2C1 (centres undefined)	25	-10
CCOc1cc(/C=C2/SC(=Nc3ccccc3Cl)NC2=O)ccc1O	53*	-5
Cc1nc2ccc(N(C)C)cc2s1	13	-7
Oc1ccc(Cl)c2c1NC(c1ccc(Cl)cc1)C1CC=CC21 (centres undefined)	100*	-3
CC(C)C(=O)Nc1ccc(C2(C(=O)N3CCN(c4ccccn4)CC3)CCCCC2)cc1	28	4
COc1ccc(CCC(=O)Nc2ccc3ncnc(N4CCCCC4)c3c2)cc1	19	-5
SMILES	mHTT CaM bind	Pf apPOL inh
O=C(CN1CCCCCC1)N1c2ccccc2Sc2ccc(Cl)cc21	3	-3
CCC1CCCCN1CCNC(=O)c1cc2c(s1)CN(C(C)C)C2 (centres undefined)	1	-5
COc1ccc(-n2nc(C(=O)N3CCCC3)c3ccccc3c2=O)c(OC)c1	-12	3
O=C1NC2(CCN(Cc3ccccc3)CC2)N=C1c1cccc(Cl)c1	10	-2
NC(=O)CSc1ccc(-c2ccccn2)nn1	100*	-4
Fc1ccccc1CN1CCc2nc(N3CCN(c4ccccc4)CC3)ncc2C1	34	4
Cn1ncc(N2CCCC(C(=O)NCCCN3CCCCC3)C2)cc1=O (centres undefined)	-2	-3
CC(C)(C)N1C(=O)c2ccc(C(=O)Nc3cccnc3)cc2C1=O	7	1
Nc1ccc2c(c1)OC1(CCCC1)O2	60*!	5
CC1Cn2cc(-c3ccc([N+](=O)[O-])cc3)nc2S1 (centres undefined)	18	51*
COc1ccccc1C1CC(c2ccc(C)c(C)c2)=NN1C(=O)CN(C)C(C)=O (centres undefined)	66*	-5
COc1ccc(C=CC(=O)N2CCc3cc(OC)c(OC)cc3C2COc2ccc3c(C)cc(=O)oc3c2)cc1OC (centres undefined)	69*	-1
COc1ccc(NC(=O)C2C(C=C(Cl)Cl)C2(C)C)cc1 (centres undefined)	-36	-6
COc1cc(OC)c(/C=N/NC(N)=S)cc1Br	i	.
CC1(C)CC(=O)C2=C(C1)N=C1c3ccccc3C(=O)C1C2c1ccc(F)cc1 (centres undefined)	62*	-2
COc1ccccc1C(=O)N1CCCN(C2CCN(Cc3ccc(F)cc3)C2=O)CC1 (centres undefined)	15	-2
O=C(c1ccccc1)N1CCCC2(CC(c3ccc(Cl)cc3)=CO2)C1 (centres undefined)	100*	0
CCCNC(=O)C1CC(=O)N(CCc2c[nH]c3ccc(Cl)cc23)C1 (centres undefined)	28	0
